Assay outcomes deposited in PubChem by National Center for Advancing Translational Sciences (NCATS).
KinaseGlo FLuc: counter-screen: inhibitors of Kinase-Glo firefly luciferase; Kinase-Glo luciferase, ATP luminescence, 8 min; 0.28% of 200,000 active; Potency, µM (series often up to 38.3 µM), without a hit: at the top dose activity change, negative = inhibition, most hits filed as inhibitors; active = well fitted inhibition curve with a large enough effect; inconclusive = small, poorly fitted or top-dose-only effect; note: potency is the fitted concentration of half-maximal effect; nearly all actives have a fitted effect of over 60% in size
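Kinase-Glo luciferase light output from ATP and luciferin was measured with 10 uM ATP, within the enzyme's linear range. Buffer: 50 mM imidazole pH 7.2, 50 mM KCl, 7 mM MgCl2, 0.01% Tween 20, 0.05% BSA; luminescence read after 8 min at ambient temperature.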
ALDH1A1 block: blocks purified human ALDH1A1 activity; AID 1030; Purified ALDH1A1, NADH fluorescence, propionaldehyde substrate; Potency, µM (series often up to 75.3 µM), for the others: top-dose activity, negative = inhibition, actives largely listed as inhibitors; 7.3% of 220,000 active; P00352;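 note: potency is the fitted concentration of half-maximal effect; plate controls were no enzyme wells and a reference inhibitor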
Target sequence (P00352 whole entry, looked up): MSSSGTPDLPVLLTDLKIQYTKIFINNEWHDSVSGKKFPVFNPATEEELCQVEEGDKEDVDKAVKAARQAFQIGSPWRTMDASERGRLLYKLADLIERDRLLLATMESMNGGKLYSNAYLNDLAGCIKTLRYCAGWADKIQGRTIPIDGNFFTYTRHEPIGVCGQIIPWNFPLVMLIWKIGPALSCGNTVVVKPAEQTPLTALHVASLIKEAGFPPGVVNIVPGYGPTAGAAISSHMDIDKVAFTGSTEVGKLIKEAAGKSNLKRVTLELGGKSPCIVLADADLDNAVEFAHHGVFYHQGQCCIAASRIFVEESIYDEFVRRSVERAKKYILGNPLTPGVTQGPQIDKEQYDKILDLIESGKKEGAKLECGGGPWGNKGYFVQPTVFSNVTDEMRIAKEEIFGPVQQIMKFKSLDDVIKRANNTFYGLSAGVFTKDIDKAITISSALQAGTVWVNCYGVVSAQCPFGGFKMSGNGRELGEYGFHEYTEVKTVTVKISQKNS
PNC inhibitor: blocks assembly of the perinucleolar compartment; activity change (PNC), negative = inhibition, % at 10 µM; 3.1% of 140,000 active; PC3M PTB-GFP, PNC prevalence imaging, 16 h; hits give low values;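 active = readout at or below -70, meaning at least 70% loss of cells showing the perinucleolar compartment, a nuclear body marking cancer cells; inconclusive = readout between -30 and a set limit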;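 note: plate controls were DMSO wells for no effect and camptothecin positive control wells for full effect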
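Read-out is percentage of cells bearing a perinucleolar compartment, from automated 20x imaging of fixed, Hoechst-stained PC3M PTB-GFP cells. Cells were seeded 4 h, then exposed 16 h to compound (23 nl of library stock) in duplicate plates.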
HPGD block: inhibitors of human 15-hydroxyprostaglandin dehydrogenase (HPGD); purified HPGD, NADH fluorescence kinetic, PGE2 substrate; Potency, µM, for inactives: at the top dose activity change, negative = inhibition, actives largely listed as inhibitors; 4.3% of 150,000 active; AID 894; note: potency is the fitted concentration of half-maximal effect
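NADH formation kinetics: reaction with 30 uM PGE2 and 1 mM NAD+ (final), 20 nM enzyme, Tris-HCl pH 8 with Tween 20, after 15 min compound preincubation at room temperature. Fluorescence change, last versus first of five reads.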
LMNA splice mod: modulators of lamin A splicing | Potency, µM (highest dose often 46.1 µM), inactives show at the top dose ratio change, negative = inhibition, actives largely listed as inhibitors | HeLa LMNA splicing GFP/RFP minigene ratio, 48 h | 0.01% of 200,000 active; active = well fitted inhibition curve with a large enough effect in the signal ratio, with a control signal flat, not every such curve was filed as active; inconclusive = small, poorly fitted or top-dose-only effect, or effect the other way, or a change in a side signal; the % refers to the signal ratio; note: potency is the fitted concentration of half-maximal effect
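Read-out is the ratio of GFP to DsRed2 object intensity, acquired by 488 nm laser-scanning cytometry on HeLa lamin A-EGFP minigene reporter cells. Compound incubation 48 hrs at 37 °C in Opti-MEM with 2% FBS; DMSO 0.5% final.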
An asterisk follows results filed as active; ? = inconclusive; . = no result shown; [ ] = another dose, or the depositor's remark. The list is not random: actives were taken first. Their share in the collection is about 10%. Unless noted, calls come from the whole dose curve; as a rule, active = well fitted inhibition curve with a large enough effect (not every such curve was filed as active); inconclusive = small, poorly fitted or top-dose-only effect, or another doubt; inactive = no such curve, though single readings can be large or run the other way. Unless noted, % is set by controls: 0 for no effect and ±100 for the full control effect.

SMILES	KinaseGlo FLuc	ALDH1A1 block	PNC inhibitor	HPGD block	LMNA splice mod
COc1cc(C(C)=O)ccc1OCCN1CCC(Cc2ccccc2)CC1	-2%	?	.	.	.
COc1ccc2nc(NC(=O)CSc3nnc(N)s3)sc2c1	0%	2%	?	-12%	-10%
Cc1cc(=O)c2cc(Cl)ccc2[nH]1	-3%	14%	-28	?	-8%
Cc1ccc(C(=O)c2cn(CC(=O)Nc3ccc(C)cc3Cl)c3nc(C)ccc3c2=O)cc1	.	.	.	.	11%[46 µM]
Cc1cccc(NC(=O)NCCc2ccc(Cl)cc2)c1	0%	35µM*	.	.	6%[46 µM]
S=c1[nH]nc(-c2ccccc2)n1Cc1ccccc1	1%	18µM*	39	?	11%
Cn1cccc1C(=O)OCC(=O)Nc1cc(C(C)(C)C)nn1-c1ccccc1	-7%	8%	33	-4%	-14%
O=C(/C=C/c1ccccc1)NC(NC(=S)Nc1cc(Cl)ccc1Cl)C(Cl)(Cl)Cl (stereo not drawn)	2%	22µM*	-14	-8%	4%[0.0737 µM]
Cn1ncc2c(Nc3cccc(C(=O)O)c3)ncnc21	0%	13µM*	67	-18%	5%
CCNC(=S)NNC(=O)c1cc(-c2cccc(C)c2)nc2ccccc12	13µM*	?	-22	-9%	?
CC1(C)CC(=O)C(C=NCCN2CCN(C(=O)C34CC5CC(CC(C5)C3)C4)CC2)=C(O)C1	-4%	7.9µM*	-25	-15%	3%
CC1CCN(C(=O)c2ccc3c(Cl)c4c(nc3c2)CCCC4)CC1	2%	4.5µM*	.	.	.
O=C(Nc1ccc(O)cc1)c1cc(S(=O)(=O)N2CCCC2)ccc1Cl	.	4.5µM*	7	.	?
CCCCNc1cnn(-c2ccccc2)c(=O)c1Cl	-2%	-3%	.	.	.
CN(C)C(=O)c1nc2ccccc2s1	0%	-2%	-20	-14%	-3%
C/C(=N\NC(=O)c1ccccc1O)c1ccc(Br)s1	-28%	-14%	-26	32µM*	?
O=C(NCC(c1ccco1)S(=O)(=O)c1cccs1)c1ccccc1F (stereo not drawn)	.	.	.	.	7%[46 µM]
Cc1cc(C)nc(NC=C2C(=O)OC(C)(C)OC2=O)n1	.	4µM*	.	.	.
Nc1cccc(Oc2ccc3c(c2)C(=O)N(CC2CCCO2)C3=O)c1 (stereo not drawn)	.	8.9µM*	.	.	.
COc1ccccc1NC(=O)c1cnc(Nc2ccccc2OC)c2ccccc12	-1%	?	-86*	?	?
O=C(CSc1ccc(-c2ccccn2)nn1)N1CCc2ccccc21	-1%	18µM*	.	.	?
Cc1ccc(Nc2nc(C)cc(C)n2)c(C(=O)O)c1	.	.	.	.	11%[46 µM]
CCCc1nc2oc(C(=O)c3ccccc3)c(N)c2c2c1COC(C)(C)C2	-3%	10µM*	?	-16%	6%
COC(=O)c1cccc(NS(=O)(=O)c2ccc(OC)c(OC)c2)c1C	-1%	2%	-84*	0%	?
Cc1ccc(NC(=O)CSC2=C(C#N)C(c3ccco3)C3=C(CCCC3=O)N2)cc1 (stereo not drawn)	4%	?	13	?	?
SMILES	KinaseGlo FLuc	ALDH1A1 block	PNC inhibitor	HPGD block	LMNA splice mod
CN(C)c1ccc(CNC(=O)C2CCN(Cc3cc4ccccc4n3Cc3ccccc3)CC2)cc1	.	.	.	.	-8%[46 µM]
CC(=O)OC(C)C	.	5%	.	-1%	.
Cc1cc(C)cc(CSCC(=O)N/N=C/c2ccc(OCC(=O)NCc3ccco3)cc2)c1	1%	5%	?	-18%	4%
COc1cccc2c1Oc1ncccc1N(C(=O)CCC(=O)NCc1ccc(C)cc1)C2	.	.	.	.	10%[46 µM]
C=CCn1c(=S)[nH]c2sccc2c1=O	1%	32µM*	.	.	8%[46 µM]
CCc1cc[n+](-c2nc3ccccc3nc2[N-]S(=O)(=O)c2ccc(Br)s2)cc1	-1%	0.95µM*	?	1%	?
